Assay outcomes: PubChem BioAssay, National Center for Advancing Translational Sciences (NCATS)
Sampled rows, rich in hits. Any-hit rate of the full collection: about 2.7%.
IDH1 R132H inh: qHTS for Inhibitors of mutant isocitrate dehydrogenase 1 (IDH1): qHTS. Isocitrate dehydrogenase [NADP] cytoplasmic (Homo sapiens), O75874. IDH1-R132H enzyme, NADPH consumption, diaphorase/resazurin fluorescence. Potency, µM (top dose mostly 76.6 µM), for inactives: at the highest dose activity change, negative = inhibition, usual class: inhibitors. hit rate 0.093% among 390,000; also: potency is read from the fitted curve at half-maximal effect; % is scaled to controls: 0 for no effect and ±100 for the full control effect; nearly all actives have a fitted effect of over 65% in size
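IDH1-R132H (0.5 ug/mL dispensed) in pH 7.5 Tris buffer was preincubated 30 min with compound, then given a substrate mix of 0.016 mM NADPH and 2 mM alpha-KG for 80 min at room temperature; remaining NADPH was read by diaphorase/resazurin fluorescence.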
Nrf2 ARE act: qHTS of Nrf2 Activators. Potency, µM (doses to about 46.1 µM), inactives show at the highest dose activation, usual class: activators. AREc32 ARE-luciferase reporter (MCF7-derived line), luminescence, 24 h. hit rate 0.31% among 410,000; also: potency is read from the fitted curve at half-maximal effect; % of control where 0% means no effect; nearly all actives have a fitted effect of over 65% in size
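AREc32 cells carrying an ARE-driven firefly luciferase reporter were seeded at 1000 cells/well in OPTI-MEM with 5% FBS, then exposed to compound for 24 hr at 37 deg C. Luminescence was read with Steady-Glo after 30 min at RT.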
ALOX12 inh: Primary qHTS assay for inhibitors of human arachidonate 12S-lipoxygenase (ALOX12): Round 2 | Potency, µM (doses to about 108 µM), inactives show at the highest dose activity change, negative = inhibition, actives largely listed as inhibitors | purified 12hLO, xylenol orange hydroperoxide absorbance | Polyunsaturated fatty acid lipoxygenase ALOX12 (Homo sapiens), P18054 | hit rate 1.1% among 580,000 | AID 1671190, 2021; also: potency is read from the fitted curve at half-maximal effect; % is scaled to controls: 0 for no effect and ±100 for the full control effect
Target sequence (P18054 whole entry, looked up): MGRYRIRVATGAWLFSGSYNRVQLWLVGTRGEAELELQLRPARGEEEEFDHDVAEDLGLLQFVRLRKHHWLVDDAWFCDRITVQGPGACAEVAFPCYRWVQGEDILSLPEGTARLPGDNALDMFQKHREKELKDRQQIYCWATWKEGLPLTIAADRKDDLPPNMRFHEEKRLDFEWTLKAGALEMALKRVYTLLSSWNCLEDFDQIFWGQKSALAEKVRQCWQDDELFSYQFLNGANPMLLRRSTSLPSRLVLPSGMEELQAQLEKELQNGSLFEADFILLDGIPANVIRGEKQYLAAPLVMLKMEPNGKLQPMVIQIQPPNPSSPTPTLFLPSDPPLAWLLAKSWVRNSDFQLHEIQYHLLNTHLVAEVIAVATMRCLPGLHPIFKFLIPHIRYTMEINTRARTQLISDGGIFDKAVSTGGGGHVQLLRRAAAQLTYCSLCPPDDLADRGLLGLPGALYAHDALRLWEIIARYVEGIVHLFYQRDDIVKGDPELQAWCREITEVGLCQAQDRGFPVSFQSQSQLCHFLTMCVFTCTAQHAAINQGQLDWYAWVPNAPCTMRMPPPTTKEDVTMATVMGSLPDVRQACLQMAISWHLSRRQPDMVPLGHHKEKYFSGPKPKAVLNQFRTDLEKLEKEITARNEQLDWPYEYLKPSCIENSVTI
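Purified human 12hLO (150 nM final) in 25 mM Hepes, 0.01% Triton X-100, pH 7.0 was preincubated 15 min at room temperature with compound. Then 40 uM arachidonic acid was added, 30 min. Hydroperoxide was read by Fe-XO absorbance ratio 573/405 nm.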
A549 tox: Nrf2 qHTS screen for inhibitors: counterscreen for cytotoxicity. hit rate 0.16% among 390,000. Potency, µM (series often up to 46 µM), for inactives: at the highest dose activity change, negative = cytotoxicity, usual class: inhibitors. A549 ARE-Fluc cells, CellTiter-Fluor viability, 18-24 h; also: potency is read from the fitted curve at half-maximal effect; % is scaled to controls: 0 for no effect and ±100 for the full control effect
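A549 ARE-Fluc cells in 5% FBS OPTI-MEM, 5000 cells/well, rested 2 h then exposed to compounds in concentration-response for 18-24 h at 37 °C. Viability by CellTiter-Fluor fluorescence (Ex 405/Em 525) after 30 min; luciferase luminescence (BugLite, 15 min, RT) read afterwards.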
LDHA inh: qHTS assay for inhibitors of human lactate dehydrogenase. L-lactate dehydrogenase A chain (Homo sapiens), P00338. purified LDHA, NADH/diaphorase-resazurin fluorescence; active compounds read low. activity change, % (values are at about 110 or 230 µM). hit rate 0.15% among 480,000; in the data active = activity change below about -30%; inconclusive = mostly about -25% to -30%;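 also: plate controls were DMSO wells for no effect and wells without enzyme for full effect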
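Remaining NADH was detected by diaphorase (0.133 mg/mL) converting 37 µM resazurin to fluorescent resorufin, read at 0 and 20 minutes. The preceding 5-minute room-temperature reaction used 2 nM LDHA, 0.2 mM sodium pyruvate and 0.06 mM NADH at pH 7.4.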
Nrf2 inh: Nrf2 qHTS screen for inhibitors | hit rate 2.1% among 360,000 | A549 ARE-Fluc reporter, luciferase luminescence, 18-24 h | Potency, µM (series often up to 46 µM), without a hit: at the highest dose activity change, negative = inhibition, most hits filed as inhibitors | AID 504444, 2011; also: potency is read from the fitted curve at half-maximal effect; % is scaled to controls: 0 for no effect and ±100 for the full control effect; nearly all actives have a fitted effect of over 60% in size
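In this cell-based qHTS, ARE-driven firefly luciferase in A549 cells reports Nrf2 activity; the luminescent signal after BugLite lysis is the measured value, with a prior CellTiter-Fluor read for cell health.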
* = called active by the depositor; ? = inconclusive; nt = no result given; [ ] = dose if it differs, or a comment. Unless noted, calls follow the shape of the dose curve; as a rule, active = well fitted curve in the direction sought with a large enough effect; inconclusive = small, poorly fitted or top-dose-only effect, or another doubt; inactive = no such curve, though single readings can be large; an effect the other way counts as inactive or inconclusive.

SMILES	IDH1 R132H inh	Nrf2 ARE act	ALOX12 inh	A549 tox	LDHA inh	Nrf2 inh
O=C(NCc1cnn(-c2ccccc2)c1)C1CCN(S(=O)(=O)c2ccccc2C(F)(F)F)CC1	nt	nt	10.7%	nt	1.0	nt
CN(C)C(=O)CCc1ccc2c3c([nH]c2c1)[C@]1(C)[C@@H](C(=O)N2CCOCC2)C[C@H](CC(=O)NCC24CC5CC(CC(C5)C2)C4)C(=O)N1CC3	1.2%[38.3 µM]	4.0%	14.6%	1.4%	-3.7	8.6%
Nc1c(C(=O)Nc2ccc(F)c(F)c2)sc2nc(-c3ccncc3)ccc12	3.9%	-0.6%	-20.7%	-2.7%	3.5	-14.3%
CCCNC(=O)COc1ncnc2c(Cl)cc(Cl)cc12	nt	nt	-0.5%	nt	0.0	nt
Cc1cccc(OCC(=O)Nc2cc(-c3nn(C)c(=O)c4ccccc34)ccc2N2CCOCC2)c1	nt	nt	?	nt	5.8	nt
CC(C)N(C(=O)[C@H]1C[C@H](CC(=O)NCC23CC4CC(CC(C4)C2)C3)C(=O)N2CCc3c([nH]c4cc(CCC(=O)N(C)C)ccc34)[C@]12C)C(C)C	-22.8%	-1.4%	-28.1%	?	-1.4	20.6µM*
O=c1[nH]c2ccc(-c3csc(NC4CCCC4)n3)cc2[nH]1	nt	nt	35.5µM*	nt	-3.9	nt
COc1ccc(NC(=O)Cn2c3ccc(OC)cc3c3nc4n(c(=O)c32)CCS4)cc1	7.6%	-0.4%	-1.5%	-0.3%	-11.1	23.1µM*
NC(N)=N/N=C/C#Cc1ccccc1	nt	nt	6.2%	nt	3.9	nt
CCN(CC)CCCNCC(=O)Nc1cc(C)on1	3.2%	-0.9%	?	1.5%	-30.2*	-2.1%
Cc1nc(-c2ccccc2)sc1-c1nc(-c2cccnc2)ncc1S(=O)(=O)c1ccccc1	-0.3%	-0.5%	nt	?	-1.1	23.1µM*
Cc1cc(C(F)(F)F)c(C#N)c(SCc2cccnc2)n1	nt	nt	4.4%	nt	9.6	nt
CCCCn1c(N)c(N(CCC(C)C)C(=O)COC(=O)c2ccc([N+](=O)[O-])s2)c(=O)[nH]c1=O	-1.0%	16.7%	-7.7%	-17.7%	0.3	23.1µM*
Cc1cccc(NC(=S)NC(=O)/C=C/c2ccco2)c1	13.0%	21.1%	?	-7.8%	-4.3	?
COc1cc2c(cc1OC)/C(=C/C(=O)c1cccc([N+](=O)[O-])c1)NCC2	5.0%	4.7%	0.0%	?	9.6	13µM*
CC1CCc2onc(C(=O)N3CCN(c4cccc(C(F)(F)F)c4)CC3)c2C1 (stereo not given)	17.1%	-0.2%	-8.3%	-3.3%	-1.6	20.6µM*
O=C(C[n+]1ccc2ccccc2c1)c1ccccc1	-1.3%	8.9%	-10.0%	-2.3%	8.8	1.1%
Cc1ccccc1NC(=O)c1sc2nc(-c3ccncc3)ccc2c1N	-5.5%	-0.7%	0.0%	-8.2%	0.4	25.9µM*
CC(C)c1ccc(C2C(C(=O)c3cccs3)=C(O)C(=O)N2c2nncs2)cc1 (stereo not given)	nt	nt	?	nt	8.2	nt
CCOc1ccc(N2C(=O)c3ccccc3NC23CCSC3)cc1 (stereo not given)	nt	nt	?	nt	8.6	nt
Cc1ccc2nc(-c3ccc(C)o3)cc(C(=O)O)c2c1	nt	nt	5.01µM*	nt	17.2	nt
Cc1noc(C)c1-c1nccc(-n2ccnc2)n1	nt	nt	44.7µM*	nt	nt	nt
CN(Cc1cccnc1)C(=O)CCC[C@H]1NC[C@@H]2C[C@H]1CN(Cc1ccccc1)C2	nt	nt	16.9%	nt	nt	nt
CC(C)C[C@H]1CCC[C@H](CC(C)C)[N+]1(C)C	nt	nt	14.1µM*	nt	-9.1	nt
O=c1cc(C(F)(F)F)c2ccc(OS(=O)(=O)c3cccc(C(F)(F)F)c3)cc2o1	nt	nt	9.9%	nt	1.7	nt
O=C(NCCC1=CCCCC1)c1ccc(=O)oc1	4.7%	13.4%	0.0%	-19.4%	-2.6	?
